Data: PubChem BioAssay AID2314 (National Center for Advancing Translational Sciences (NCATS), 2010)
In all, about 300,000 compounds went through this assay and about 37,000 (12%) were called active. What follows is part of a selection rich in actives, with near analogues and random picks from the rest. Values without a mark were called inactive. Rule as the data show it: active = max response mostly above about 13% (no sharp cut-off); inactive = mostly below about 14%.

Assay: Cycloheximide Counterscreen for Small Molecule Inhibitors of Shiga Toxin; also: read at 38.3 µM for the half of the compounds with a filed dose; 0% is about no effect
Details: cell reporter, cycloheximide protein synthesis inhibition counterscreen; stronger effect = higher value
`CCC(C(=O)OCC(=O)Nc1c(Cl)cc(Cl)cc1Cl)c1ccccc1` (stereo not given) gave a max response of 1.18%. In the case of `COc1ccc2oc(=O)c(C(=O)N3CCCC3)cc2c1`, the max response is reported as -2.74%. For `CCOC(=O)C1(Cc2cccc(OC)c2)CCCN(C(=O)CCSC)C1` (stereo not given), the max response was 28.4% (active). For `Cc1ccc(N=Cc2c(O)cc(C)oc2=O)c(C)c1`, the max response was -0.907%. For `CC(NC(=O)c1ccccc1C(=O)O)c1ccc(-n2ccnc2)cc1` (stereo not given), the max response was -1.67%. For `NC(=O)C1CCN(C(=O)/C(=C/c2ccco2)NC(=O)c2ccccc2)CC1`, the max response was -1.45%. In the case of `O=C(c1ccc(CSc2ccccc2)cc1)N1CCCCCC1`, the max response is reported as 66.2% (active). Molecule `C=CCN(C(=O)c1cc(C)cc(C)c1)C1(C(=O)Nc2ccccc2)CCN(C(C)C)CC1` has a max response of 7.82%. In the case of `CC(CCc1ccccc1)NC(=O)c1cnc(Cl)c(Cl)c1` (stereo not given), the max response is reported as -1.25%. With `COC(=O)C1=C(C)N(c2ccc(C)cc2)/C(=C/c2ccc(O)cc2)C1=O` the max response was -3.37%. Molecule `COc1ccccc1C(=O)N1C(CC(=O)Nc2ccccc2C)C(=O)NC2CCCCC21` (stereo not given) has a max response of -3.1%. With `O=c1ccc(-c2ccc(S(=O)(=O)Nc3ccccc3)o2)n[nH]1` the max response was -12.6%. With `Cc1cc(=O)n2nc(N3CCC(C(=O)Nc4c(F)c(F)c(F)c(F)c4F)CC3)sc2n1` the max response was 4.09%. With `CC(=O)Nc1ccc(NC(=O)c2ccc3c(c2)C(=O)N(c2ccccc2C)C3=O)cc1` the max response was -2.35%. For `O=C(Nc1cccc(O)c1)c1ccc(C(=O)c2ccccc2)o1`, the max response was 40.5% (active). Molecule `Cc1ccc(C(=O)CCC(=O)N(C)CC(=O)Nc2c(Cl)cccc2Cl)cc1` has a max response of 1.06%. Work on `O=C(N/N=C/c1cc([N+](=O)[O-])ccc1O)/C(=C\c1cccs1)NC(=O)c1ccccc1` yielded a max response of -1.19%. Work on `Oc1ccc(-c2onc3ccc(Cl)cc23)cc1` yielded a max response of 15.4%. Work on `CCOc1cc(NC(=O)c2ccccc2C(=O)O)c(OCC)cc1NC(=O)c1ccccc1F` yielded a max response of -0.886%. In the case of `Cc1cc(NC(=O)CSc2nc(=O)cc(N)n2-c2ccc(F)cc2)no1`, the max response is reported as -1.93%. Work on `COc1ccc(/C=C(\C#N)C(=O)NCCCn2ccnc2)cc1` yielded a max response of -5.64%. `C=CCC1=C/C(=C\c2c(N)n3nc(CC(=O)N4CCOCC4)sc3nc2=O)C=C(OC)C1=O` gave a max response of 0.431%. For `C=CCNC(=S)/N=c1/ccccn1Cc1ccccc1`, the max response was 1.08%. For `O=C(NCC(=O)N1CCC2(CC1)NCCc1[nH]cnc12)c1ccc(Br)cc1`, the max response was 1.26%. In the case of `O=C(Cn1nc([N+](=O)[O-])nc1Br)NC1CCCCC1`, the max response is reported as -4.71%. For `COc1ccc(C(=O)NC(=S)NC2CCCCC2)cc1`, the max response was 72.8% (active). `C=CCNc1nc(N)c(C(=C(C#N)C#N)c2ccccc2)s1` showed a max response of 1.38%. Molecule `CCc1cc(C(=O)OC)c(NC(=O)CC2Sc3ccc(C(F)(F)F)cc3NC2=O)s1` (stereo not given) has a max response of 0.357%. In the case of `Cc1ccc(OCc2nnc(NC(=O)OCC(C)C)s2)cc1`, the max response is reported as -6.37%. In the case of `O=C(N/N=C\c1ccc(Br)cc1)c1ccc(Cn2cccn2)o1`, the max response is reported as 19.8% (active). In the case of `O=C(/C=C/c1ccc(Cl)cc1)NCCCn1ccnc1`, the max response is reported as 13.1% (active). `CCCCN=C1C([N+](=O)[O-])=CC=C2C1=NC1(CCCCC1)N2O` showed a max response of 4.25%. `CC(C)CNC(=S)Nc1ccc(F)cc1` gave a max response of -3.91%. `Cc1ccc(C(=O)NC(C)c2ccccc2)cc1Br` (stereo not given) showed a max response of 12.6%. With `CCC(O)C1CCN(Cc2cn(-c3ccc(OC)cc3)nc2-c2cccc(F)c2)CC1` (stereo not given) the max response was 10.6% (active). With `Cc1ccc2[nH]c(=O)c(CN(CC3COCCO3)C(=O)Nc3ccccc3C)cc2c1` (stereo not given) the max response was -2.55%. For `COc1ccc(OC)c(C(O)c2nc3ccccc3n2C)c1` (stereo not given), the max response was -2.03%. `CCC(C)NCCOCCOc1ccc(Br)cc1C` (stereo not given) gave a max response of -2.66%. `Cc1cc([N+](=O)[O-])c(-c2ccc(/C=N/n3cnnc3)o2)cc1Cl` gave a max response of 15.8%. With `Cc1ccc(NC(=S)Nc2ccc(F)cc2)cc1` the max response was 8.11% (active). In the case of `CCc1cc2c(=O)c(-c3ccon3)c(N)oc2cc1OC`, the max response is reported as 40.8% (active). In the case of `CCc1nn(CCCC(=O)NCc2ccc(C)cc2)c(=O)c2cc3occc3n12`, the max response is reported as 9.5%. In the case of `COC(=O)c1nc(NC(=O)c2ccccc2)n[nH]1`, the max response is reported as -3.23%. Molecule `O=C(CCCOc1ccccc1)NCc1ccco1` has a max response of 8.48%. For `COCc1c(C(=O)N/N=C(\C)c2ccncc2)nnn1-c1nonc1N`, the max response was -0.414%. `O=C(Nc1ccccc1-c1ccccc1)c1ccccc1[N+](=O)[O-]` gave a max response of -3.24%. Molecule `CN(CC(=O)Nc1cccc(F)c1)CC(=O)Nc1cccc([N+](=O)[O-])c1` has a max response of 13.6%. Work on `C=Cn1cc[n+](CC(=O)c2ccc(OC)c(OC)c2)c1` yielded a max response of -1.55%. With `COc1ccccc1CC(=O)Nc1ccc([N+](=O)[O-])cc1OC` the max response was -1.19%. `CN(C(=O)COc1nnc(-c2cccs2)c(-c2cccs2)n1)c1ccccc1` showed a max response of 0.449%. `Cn1c(=O)c2c(ncn2CC(COCc2ccccc2Cl)OCc2ccccc2Cl)n(C)c1=O` (stereo not given) gave a max response of -1.13%. For `O=C(COc1ccc(Cl)cc1Cl)N/N=C/c1ccccn1`, the max response was 13.4%. With `CCOc1cc(C2/C(=C(/O)c3ccc(S(=O)(=O)N4CCCCC4)cc3)C(=O)C(=O)N2CCOC)ccc1O` (stereo not given) the max response was -6.09%. In the case of `CCOC(=O)Nc1ccc(NC(=O)OCC)cc1`, the max response is reported as 38.2% (active). `COCc1cc(C)n(CC(=O)NCC2CCCO2)c(=O)c1C#N` (stereo not given) gave a max response of -6.37%. With `C/C=C/c1ccc(OCCCCN2CCC(C)CC2)c(OC)c1` the max response was 0.514%. Work on `COc1cc(OC)cc(-c2nnc(N(C)C(=O)c3ccncc3)s2)c1` yielded a max response of -2.59%. In the case of `O=C(OCc1nc2ccccc2[nH]1)C1CCCCC1`, the max response is reported as 16.3% (active). In the case of `COC(=O)c1cc(OC)c(OC)cc1NC(=O)CSc1ccc(C)cc1`, the max response is reported as -2.51%. `Cc1cccc(-n2c(O)c(C=NC34CN5CN(CN(C5)C3)C4)c(=O)[nH]c2=O)c1` showed a max response of 8.1%.
